Measured values reported in PubChem BioAssay AID493188 (National Center for Advancing Translational Sciences (NCATS), 2011).
Results filed as inconclusive are left out. Active and inactive are the calls of the source. Calls come from the whole dose curve; as a rule, active = well fitted inhibition curve with a large enough effect; inconclusive = small, poorly fitted or top-dose-only effect; inactive = flat fitted curve, though single readings scatter.

molecular target: Galactokinase (Homo sapiens) (UniProt P51570); test: Confirmation Assay for Inhibitors of Human Galactokinase (GALK): SAR round 2; details: Recombinant GALK, Kinase-Glo ATP depletion luminescence; series mostly up to 57.5 µM
Sequence (P51570 whole entry, looked up): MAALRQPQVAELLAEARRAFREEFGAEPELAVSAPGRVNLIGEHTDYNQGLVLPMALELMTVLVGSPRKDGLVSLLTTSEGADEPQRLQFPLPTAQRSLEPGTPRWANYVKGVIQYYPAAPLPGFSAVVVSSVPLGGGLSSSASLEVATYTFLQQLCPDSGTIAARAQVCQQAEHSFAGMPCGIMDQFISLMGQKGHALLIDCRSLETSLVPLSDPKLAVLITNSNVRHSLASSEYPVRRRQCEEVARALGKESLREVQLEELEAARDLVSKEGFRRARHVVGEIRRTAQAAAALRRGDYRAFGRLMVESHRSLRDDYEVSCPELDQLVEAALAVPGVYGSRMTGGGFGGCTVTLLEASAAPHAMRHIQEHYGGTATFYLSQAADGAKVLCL
Text: NIH Molecular Libraries Probe Production Centers Network [MLPCN] NIH Chemical Genomics Center [NCGC] MLPCN Grant: R03 MH085689-01 Assay Submitter (PI): Kent Lai (University of Utah School of Medicine, 50 N Mario Capecchi Drive, Salt Lake City, UT 84132) NCGC Assay Overview Inherited deficiency of galactose-1-phosphate uridyltransferase (GALT) can result in a potentially lethal disorder called Classic Galactosemia (OMIM 230400). Several lines of evidence indicate that an elevated level of galactose-1-phosphate (gal-1-p), the product of galactokinase (GALK), is a major, if not sole, pathogenic mechanism in patients with classic galactosemia. Therefore, finding inhibitors of GALK is a potential novel therapy for this inherent metabolic disease and is the long term goal of this project. Active compounds observed in the qHTS GALK assay (AID: 1868) were cherry picked and re-screened for validation. GALK (provided by Kent Lai) was assayed using ATP and D-(+)-Galactose (Sigma-Aldrich cat# G0750) as substrates. Promega Kinase-Glo Plus (cat# V3774) technology was used to detect the residual ATP following kinetic reaction. Briefly, the Kinase-Glo Plus contains Ultra-Glo [1] luciferase and D-luciferin which generates a bioluminescence signal from the remaining ATP. Kinase reactions with and without GALK were used as negative and positive controls together with Protein Tyrosine Phosphatase CD45 inhibitor (EMD Bioscience cat# 540215) which is shown to inhibit GALK activity.
NCGC Assay Protocol Summary: Three uL/well of ATP-buffer solution (35 uM ATP, 20mM HEPES pH8.0, 5 mM MgCl2, 60 mM NaCl, 1 mM DTT, 0.01% BSA final concentration) was dispensed into 1536-well, assay plates (Greiner, solid white medium-binding plates) with Aurora Discovery BioRAPTR Flying Reagent Dispenser (FRD; Beckton-Dickenson). Compound and control solution (23 nL) was transferred to the assay plate using the Kalypsys 1536-pin tool apparatus. One uL/well GALK-galactose solution (5 nM GALK, 100 uM galactose, 20 mM HEPES pH8.0, 5 mM MgCl2, 60 mM NaCl, 1 mM DTT, 0.01% BSA final concentration) was then added using the FRD yielding a total kinase reaction volume of 4 uL/ well. After 1 hour of room temperature incubation, 4 uL Kinase-Glo Plus reagent was added for a final assay volume of 8 uL/well. Luminescence was detected with the ViewLux plate reader (Perkin Elmer, Waltham, MA) after 2 min incubation using a 1 sec exposure time and 2x binning.

| Structure (SMILES) | Potency |
| --- | --- |
| CC(C)c1nc(Nc2nc3ccccc3o2)nc2c1CCCC2 | inactive |
| O=C1CCCC2=C1C(c1ccccc1)N=C(Nc1nc3ccccc3o1)N2 (configuration not stated) | 34.3 µM (active) |
| Cc1ccc(N(CC(=O)Nc2ccc(OC(F)(F)F)cc2)S(=O)(=O)c2c(C)noc2C)cc1 | inactive |
| COc1cccc(C2N=C(Nc3nc4ccccc4o3)NC3=C2C(=O)CCC3)c1 (configuration not stated) | 18.8 µM (active) |
| O=C1CCCC2=C1[C@@]1(CCC(c3ccccc3)C1)N=C(Nc1nc3ccccc3o1)N2 (some centres not stated) | inactive |
| O=C1CCCC2=C1C(c1cccc(Oc3ccccc3)c1)N=C(Nc1nc3ccccc3o1)N2 (configuration not stated) | inactive |
| O=C1CCCC2=C1C(c1ccccc1Cl)N=C(Nc1nc3ccccc3o1)N2 (configuration not stated) | 2.66 µM (active) |
| O=C1CCCC2=C1C(c1ccncc1Cl)N=C(Nc1nc3ccccc3o1)N2 (configuration not stated) | 15.3 µM (active) |
| CC(C)(C)C(=O)Nc1ccc2c(c1)C(=O)C(=O)c1ccccc1-2 | 2.59 µM (active) |
| O=C1CCCC2=C1C(c1ccccc1C(F)(F)F)N=C(Nc1nc3ccccc3o1)N2 (configuration not stated) | 12.2 µM (active) |
| Cc1ccc(C2N=C(Nc3nc4ccccc4o3)NC3=C2C(=O)CCC3)s1 (configuration not stated) | 61.1 µM (active) |
| Cc1nc(Nc2nc3ccccc3o2)nc2c1CCCC2 | inactive |
